Shown are actives, neighbours in structure and some others; about 4.1% of the full set was active somewhere.
HIV Env fusion – HIV envelope-mediated fusion inhibition; AID 651610; inhibition, % at 12.3 µM; 1.1% of 360,000 active; HeLa-JRFL Env/CEM21 cell fusion, luciferase;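 active = mean replicate inhibition score of at least 50 and every replicate individually at or above 50; inconclusive = only one of the two criteria met; inactive = mean below 50 and not all replicates reaching 50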;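 note: 0% = plate neutral controls and 100% = maraviroc near 300 nM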
CASP6 VEID inh – blocks human caspase-6 cleavage activity; P55212; purified caspase-6, Z-VEID-R110 cleavage fluorescence; inhibition, % at 12.5 µM; 0.53% of 350,000 active;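 active = mean inhibition across replicates at least about 35%, with every replicate also reaching that limit, limit read from the data; inconclusive = only one of the two criteria met; inactive = neither criterion met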;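 note: 0% = median of neutral control wells and 100% = no fluorescence left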
Target sequence (P55212 24-179 limits assumed): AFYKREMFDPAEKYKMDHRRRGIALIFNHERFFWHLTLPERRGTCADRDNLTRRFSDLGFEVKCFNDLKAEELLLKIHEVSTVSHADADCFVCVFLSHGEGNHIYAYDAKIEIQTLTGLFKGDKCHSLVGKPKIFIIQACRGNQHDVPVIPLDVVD
Target sequence (P55212 194-293 limits assumed): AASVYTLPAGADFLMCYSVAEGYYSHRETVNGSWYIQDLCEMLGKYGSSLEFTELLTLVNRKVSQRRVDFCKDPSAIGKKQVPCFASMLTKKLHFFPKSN
CFTR F508del cor – CFTR F508del correction in bronchial cells | CFBE cells, YFP halide quenching; stimulated with forskolin plus potentiator P3; % fluorescence drop versus neutral controls | activity (quench increase), % at 7.58 µM | 0.36% of 350,000 active | AID 720511;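 active = mean added fluorescence quench of at least 8% versus neutral control, with both replicates also reaching 8%; inconclusive = only one of the mean or replicate conditions met; inactive = mean below 8% and not both replicates reaching 8%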;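 note: cells transiently co-express mutant CFTR-F508del with the halide-sensitive YFP; corrector assay measuring rescue of mutant channel to the surface after 24 h compound exposure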
NSD2 HMT inh – NSD2 (human) methyltransferase inhibition | O96028 | inhibition, % at 12.5 µM | 0.54% of 310,000 active | NSD2 peptide methylation, AlphaScreen, 120 min; in the data active = inhibition above about 50%
PglD inh – blocks C. jejuni PglD acetyltransferase activity; inhibition, % at 12.5 µM; purified PglD enzyme, DTNB colorimetric CoA detection; 0.098% of 360,000 active; in the data active = inhibition above about 16%, passing the limit was not always enough; inconclusive = no clear call, values can overlap the other calls
ALR H2O2 inh – blocks human ALR sulfhydryl oxidase activity. purified ALR, DTT oxidation, H2O2 HRP-luminol luminescence. inhibition, % (no concentration beside the values). 3.8% of 290,000 active. AID 485317. P55789;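 active = mean replicate inhibition above about 79%, with every replicate also reaching it, limit read from the data; inconclusive = only one of the two criteria met; inactive = mean below limit and not every replicate reaching it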
Target sequence (P55789 whole entry, looked up): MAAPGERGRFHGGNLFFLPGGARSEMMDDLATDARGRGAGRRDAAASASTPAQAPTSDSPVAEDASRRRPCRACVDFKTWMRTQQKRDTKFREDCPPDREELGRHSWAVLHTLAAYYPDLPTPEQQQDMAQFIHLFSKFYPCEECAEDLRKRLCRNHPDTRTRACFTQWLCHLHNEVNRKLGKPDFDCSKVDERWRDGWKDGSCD
An asterisk follows results filed as active; ? = inconclusive; . = not tested or not shown; [ ] = dose if it differs, or a comment.

SMILES	HIV Env fusion	CASP6 VEID inh	CFTR F508del cor	NSD2 HMT inh	PglD inh	ALR H2O2 inh
CCCC(=O)NC(c1cccc([N+](=O)[O-])c1)c1ccc2cccnc2c1O (configuration not stated)	92.0*	-5.9	-1.6	2.8	-0.3	.
COc1ccc(CSc2nc(C)cc(=O)[nH]2)cc1Br	.	.	.	-0.6	.	98.2*
CN(C)c1ccc(/C=N/NC(=O)c2cccc(N3CCCC3=O)c2)cc1	-18.0	.	.	0.9	.	87.5*
CN(C)S(=O)(=O)c1cccc(-c2cn3ccccc3n2)c1	.	.	.	-1.9	-6.7	99.3*
COc1ccc(S(=O)(=O)N[C@@H]2CC[C@@H](CC(=O)NCCc3ccccc3)O[C@H]2CO)cc1	10.6[16.7 µM]	.	3.0	.	1.6	.
C[C@H](CO)N1C[C@H](C)[C@@H](CN(C)C(=O)C2CCCCC2)Oc2cc(C3=CCCCC3)ccc2S1(=O)=O	12.2[16.7 µM]	2.9	-2.1	.	-1.9	.
C[C@H](CO)N1C[C@H](C)[C@@H](CN(C)Cc2ccc(Cl)c(Cl)c2)Oc2ccc(NS(=O)(=O)c3ccc(Cl)cc3)cc2C1=O	13.2[16.7 µM]	.	7.1	.	0.8	.
CN1CCCN(S(=O)(=O)c2ccc(Cl)c(Cl)c2)CC1	-1.5	-9.3	-1.2	11.3	.	.
COc1cc2c(c(OC)c1OC)-c1ccc(SC)c(=O)cc1C(NC(=O)c1ccccc1)CC2 (configuration not stated)	-235.4	-0.1	0.2	2.7	.	.
O=C1CC(SC(=S)C2CCCC2=O)C(=O)N1 (configuration not stated)	-14.2	49.2*	-3.4	33.6	.	.
O=S(=O)(NCc1ccccc1)c1cccc2nonc12	-52.1	.	.	-0.8	.	98.9*
COc1cccc(-c2cnc3c(c2)C(=O)N([C@H](C)CO)C[C@H](C)[C@H](CN(C)Cc2ccc(C(=O)O)cc2)O3)c1	-2.4[16.7 µM]	0.6	-1.7	.	4.5	.
Cc1ccc(OCC(O)CN2CCN(c3ccccc3)CC2)cc1 (configuration not stated)	5.3	.	.	.	0.1	-1.9
Cc1nc2c(ccc3c2ccc2nc(C)sc23)s1	.	.	.	3.7	.	-9.2
O=C(NC1CCCCCC1)C1CCCN1S(=O)(=O)c1cccc2cccnc12 (configuration not stated)	-10.7	-0.1	0.2	.	1.2	96.5*
O=C(NCc1ccccc1)/C(=C\c1ccc(O)cc1)NC(=O)c1ccco1	2.0	7.3	1.8	-0.2	-2.6	97.5*
O=C(Cc1ccc2c(c1)OCCO2)N1CCN(S(=O)(=O)c2cccc(C(F)(F)F)c2)CC1	.	.	.	33.1	.	89.5*
Cc1csc(N(C)C(=O)CSc2nnc(COc3cccc4ccccc34)o2)n1	104.6*	.	.	0.3	-0.7	-2.9
O=C(c1ccccc1F)N1CC[C@@H]2[C@H]1c1cc(-c3ccccc3)ccc1N[C@@H]2CO	.	1.0	0.8	.	0.4	.
O=C(CSc1nc(Cc2ccccc2)nc2ccccc12)c1ccc2c(c1)OCCO2	.	2.2	.	-1.0	-4.9	99.0*
COc1ccc(-c2nnc(NC(=O)c3ccc(S(=O)(=O)N4CCCc5ccccc54)cc3)o2)cc1	.	.	.	.	.	15.4
COc1ccc(NC(=O)Nc2ccc3c(c2)C(=O)N([C@@H](C)CO)C[C@@H](C)[C@H](CN(C)Cc2ccc(Cl)c(Cl)c2)OCCCC[C@H](C)O3)cc1	59.9*[16.7 µM]	-0.5	2.5	.	-0.5	.
CO[C@H](CN(C)S(=O)(=O)c1cccc(Cl)c1)[C@H](C)CN([C@@H](C)CO)S(=O)(=O)c1ccc(Cl)cc1	?	2.5	-0.4	.	-0.1	.
Cc1noc(C)c1NC(=O)Nc1ccc2c(c1)CC(=O)N([C@H](C)CO)C[C@@H](C)[C@@H](CN(C)S(=O)(=O)c1ccc(F)cc1)O2	-14.1[16.7 µM]	1.7	-1.8	.	-1.0	.
CCC(=O)Nc1ccc2c(c1)OC[C@H](C)N(C(=O)C1CC1)C[C@H](C)[C@@H](OC)CN(C)C2=O	-1.9[16.7 µM]	.	1.9	.	0.7	.
SMILES	HIV Env fusion	CASP6 VEID inh	CFTR F508del cor	NSD2 HMT inh	PglD inh	ALR H2O2 inh
CCCNC(=O)Nc1ccc2c(c1)C(=O)N(C)C[C@H](OC)[C@@H](C)CN(C(=O)c1ccccc1F)[C@H](C)CO2	0.6[16.7 µM]	.	-1.4	.	-1.7	.
C[C@H]1CN([C@@H](C)CO)C(=O)Cc2cc(NS(=O)(=O)c3cn(C)cn3)ccc2O[C@@H]1CN(C)Cc1ccc(C(F)(F)F)cc1	-5.5[16.7 µM]	.	-1.0	.	.	.
CCN(C(=O)COC(=O)/C=C/c1ccc(O)c(OC)c1)C1CCS(=O)(=O)C1 (configuration not stated)	3.4	2.4	.	2.4	1.5	98.2*
COc1ccc(NC(=O)C2Cc3c(-c4ccccc4Oc4ccccc4)ccnc3O2)cn1 (configuration not stated)	24.9	4.8	-1.7	0.8	-1.5	.
CCOC(=O)c1sc(=S)n(Cc2ccccc2)c1N	.	.	.	7.1	13.2	10.2
CCn1cc(SCC(=O)Nc2cc(C)on2)c2ccccc21	10.9	0.2	1.2	.	0.7	95.1*
Cc1cc(NC(=O)CSc2sc3c(O)cc(=O)[nH]c3c2C#N)ccc1Br	16.7	8.9	-1.6	.	.	99.1*
CC1CN(S(=O)(=O)c2ccc(C(=O)N3CCc4ccccc43)cc2)CC(C)O1 (configuration not stated)	.	-3.9	15.6*	-1.5	-1.7	43.1
CCCCCCNC(=O)CNC(=S)N(Cc1cccs1)C1CCCCC1	58.8*	2.9	0.3	0.2	-1.3	4.3
Cc1oc(-c2ccc(Cl)cc2)nc1CS(=O)CC(=O)NCCN1CCCC1 (configuration not stated)	10.5	-13.1	0.5	.	-1.4	99.0*
C[C@H]1CCCCO[C@H](CN(C)Cc2ccc(C(F)(F)F)cc2)[C@@H](C)CN([C@@H](C)CO)C(=O)c2cc(NS(=O)(=O)c3ccccc3)ccc2O1	-36.4[16.7 µM]	-0.9	2.9	.	-2.7	.
CCn1c(-c2ccc(C)cc2)nn(CC(=O)NCCc2ccccc2)c1=S	76.5*	.	.	-1.9	.	-5.7
CCN(C(C)=O)c1cnc(C=NNC(N)=S)c2ccccc12	9.2	33.3	2.8	7.6	.	.
Cc1occc1-c1nnc(SCC(=O)c2cc3ccccc3oc2=O)o1	.	.	.	1.6	0.0	97.8*
CC1(C)Cc2c(sc(NC(=S)NC(=O)c3ccccc3)c2C(=O)O)CO1	-3.8	4.6	-0.5	2.7	.	98.6*
COc1cccc(NC(=O)N[C@H]2C=C[C@@H](CC(=O)N3CCOCC3)O[C@@H]2CO)c1	-26.8[16.7 µM]	-1.6	1.2	.	-2.5	.
CO[C@H]1CN(C)C(=O)c2cc(NC(=O)c3ccc(F)cc3)ccc2OC[C@@H](C)N(C(=O)CN(C)C)C[C@H]1C	-5.4[16.7 µM]	1.8	0.2	.	1.8	.
OC1(c2ccc(OC(F)F)cc2)CSC(=Nc2cccnc2)N1C1CC1 (configuration not stated)	75.3*	.	.	.	-3.1	-14.7
O=S(=O)(NC1=NCCCCC1)c1ccc2sc(NS(=O)(=O)c3ccc4ccccc4c3)nc2c1	7.7	0.1	4.3	-19.9	-12.6	87.2*
CN(C)CC1CCC/C(=C\c2ccc(OC(=O)c3ccc(Cl)cc3)cc2)C1=O (configuration not stated)	59.7*	0.1	-1.0	.	.	.
